{
  "source": "the supplement of paper PMC9492666",
  "key": {"[1]": {"tested_on": "HCC1937", "test": "relative cell viability, compound alone, vs DMSO (fraction of DMSO control); higher = less growth inhibition", "conditions": "72 h"}, "[2]": {"tested_on": "MDA-MB-231", "test": "relative cell viability, compound alone, vs DMSO (fraction of DMSO control); higher = less growth inhibition", "conditions": "72 h"}},
  "note": "Counter-ions that a name gives are not always drawn.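 Also: viability read out with the CCK-8 kit in 96-well plates, screening a set of 303 compounds acting on lipid metabolism targets.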",
  "data": [
    {"smiles": "CC(C)OC(=O)CCC/C=C\\C[C@@H]1[C@@H](CC[C@@H](O)CCc2ccccc2)[C@H](O)C[C@@H]1O", "note": "[Latanoprost]", "values": [
      {"measurement": "relative cell viability", "setting": "[1]", "value": 1.43},
      {"measurement": "relative cell viability", "setting": "[2]", "value": 0.88}
    ]},
    {"smiles": "CCC(CC)CC1(C(=O)Nc2ccccc2SC(=O)C(C)C)CCCCC1", "note": "[Dalcetrapib]", "values": [
      {"measurement": "relative cell viability", "setting": "[1]", "value": 1.35},
      {"measurement": "relative cell viability", "setting": "[2]", "value": 1.06}
    ]},
    {"smiles": "Cc1cnc(C(=O)NCCc2ccc(S(=O)(=O)NC(=O)NC3CCCCC3)cc2)cn1", "note": "[Glipizide]", "values": [
      {"measurement": "relative cell viability", "setting": "[1]", "value": 0.679},
      {"measurement": "relative cell viability", "setting": "[2]", "value": 0.817}
    ]},
    {"smiles": "CC(C)=CCC[C@](C)(O[C@@H]1O[C@H](CO)[C@@H](O)[C@H](O)[C@H]1O)[C@H]1CC[C@]2(C)[C@@H]1[C@H](O)C[C@@H]1[C@@]3(C)CC[C@H](O[C@@H]4O[C@H](CO)[C@@H](O)[C@H](O)[C@H]4O[C@@H]4O[C@H](CO)[C@@H](O)[C@H](O)[C@H]4O)C(C)(C)[C@@H]3CC[C@]12C", "note": "[Ginsenoside Rd]", "values": [
      {"measurement": "relative cell viability", "setting": "[1]", "value": 0.834},
      {"measurement": "relative cell viability", "setting": "[2]", "value": 0.896}
    ]},
    {"smiles": "CC(=O)N1CCN(c2ccc(OCC3COC(Cn4ccnc4)(c4ccc(Cl)cc4Cl)O3)cc2)CC1", "note": "(stereo not drawn) [Ketoconazole]", "values": [
      {"measurement": "relative cell viability", "setting": "[1]", "value": 1.3},
      {"measurement": "relative cell viability", "setting": "[2]", "value": 0.897}
    ]},
    {"smiles": "O=C(ON1C(=O)CCC1=O)N1CCN(C(c2ccc(Cl)cc2)c2ccc(Cl)cc2)CC1", "note": "[Cravatt Reagent]", "values": [
      {"measurement": "relative cell viability", "setting": "[1]", "value": 1.26},
      {"measurement": "relative cell viability", "setting": "[2]", "value": 0.975}
    ]},
    {"smiles": "Cc1c(C(=O)NN2CCCCC2)nn(-c2ccc(Cl)cc2Cl)c1-c1ccc(Cl)cc1", "note": "[Rimonabant]", "values": [
      {"measurement": "relative cell viability", "setting": "[1]", "value": 0.936},
      {"measurement": "relative cell viability", "setting": "[2]", "value": 0.817}
    ]},
    {"smiles": "COc1cc(O)c2c(c1)O[C@H](c1ccc(O)cc1)CC2=O", "note": "[Sakuranetin]", "values": [
      {"measurement": "relative cell viability", "setting": "[1]", "value": 0.627},
      {"measurement": "relative cell viability", "setting": "[2]", "value": 0.941}
    ]},
    {"smiles": "CCOP(=O)(OCC)C(=Cc1cc(C(C)(C)C)c(O)c(C(C)(C)C)c1)P(=O)(OCC)OCC", "values": [
      {"measurement": "relative cell viability", "setting": "[1]", "value": 0.631},
      {"measurement": "relative cell viability", "setting": "[2]", "value": 0.779}
    ]},
    {"smiles": "CC(C)OC(=O)C(C)(C)Oc1ccc(C(=O)c2ccc(Cl)cc2)cc1", "note": "[Fenofibrate]", "values": [
      {"measurement": "relative cell viability", "setting": "[1]", "value": 1.16},
      {"measurement": "relative cell viability", "setting": "[2]", "value": 0.955}
    ]},
    {"smiles": "CC(C)(Oc1ccc(Cl)cc1)C(=O)O", "note": "[Clofibric acid]", "values": [
      {"measurement": "relative cell viability", "setting": "[1]", "value": 1.24},
      {"measurement": "relative cell viability", "setting": "[2]", "value": 0.825}
    ]},
    {"smiles": "CC(c1cc2ccccc2s1)N(O)C(N)=O", "note": "(stereo not drawn) [Zileuton]", "values": [
      {"measurement": "relative cell viability", "setting": "[1]", "value": 1.21},
      {"measurement": "relative cell viability", "setting": "[2]", "value": 0.906}
    ]},
    {"smiles": "O=C(CC(C(=O)O)c1c[nH]c2ccccc12)c1ccc(F)cc1F", "note": "(stereo not drawn) [Mitochonic acid 5]", "values": [
      {"measurement": "relative cell viability", "setting": "[1]", "value": 1.26},
      {"measurement": "relative cell viability", "setting": "[2]", "value": 1.19}
    ]},
    {"smiles": "C[C@H](CCC(=O)O)[C@H]1CC[C@H]2[C@@H]3CC[C@@H]4C[C@H](O)CC[C@]4(C)[C@H]3CC[C@]12C", "note": "[Lithocholic acid]", "values": [
      {"measurement": "relative cell viability", "setting": "[1]", "value": 1.16},
      {"measurement": "relative cell viability", "setting": "[2]", "value": 0.99}
    ]},
    {"smiles": "N=C(N)NC(=N)NCCc1ccccc1", "note": "[Phenformin hydrochloride]", "values": [
      {"measurement": "relative cell viability", "setting": "[1]", "value": 0.76},
      {"measurement": "relative cell viability", "setting": "[2]", "value": 0.868}
    ]},
    {"smiles": "O=C(O)Cn1nnc(-c2cc(N3CCC(Oc4cc(F)ccc4Br)CC3)no2)n1", "values": [
      {"measurement": "relative cell viability", "setting": "[1]", "value": 0.842},
      {"measurement": "relative cell viability", "setting": "[2]", "value": 0.882}
    ]},
    {"smiles": "COc1cc([C@@H]2Oc3c(O)cc([C@H]4Oc5cc(O)cc(O)c5C(=O)[C@@H]4O)cc3[C@H]2CO)ccc1O", "note": "[Silychristin]", "values": [
      {"measurement": "relative cell viability", "setting": "[1]", "value": 1.04},
      {"measurement": "relative cell viability", "setting": "[2]", "value": 1.02}
    ]},
    {"smiles": "CN1CC(O)C2=C/C(=N/NC(N)=O)C(=O)C=C21", "note": "(stereo not drawn) [Carbazochrome]", "values": [
      {"measurement": "relative cell viability", "setting": "[1]", "value": 0.793},
      {"measurement": "relative cell viability", "setting": "[2]", "value": 0.871}
    ]},
    {"smiles": "CC(C)(O)c1ccccc1CC[C@@H](SCC1(CC(=O)O)CC1)c1cccc(/C=C/c2ccc3ccc(Cl)cc3n2)c1", "note": "[Montelukast]", "values": [
      {"measurement": "relative cell viability", "setting": "[1]", "value": 0.789},
      {"measurement": "relative cell viability", "setting": "[2]", "value": 0.857}
    ]},
    {"smiles": "COc1ccc(CN2CCC(c3ccc4nc(C(=O)N5CCN(Cc6ccc(C(F)(F)F)cc6)CC5)[nH]c4c3)CC2)cn1", "values": [
      {"measurement": "relative cell viability", "setting": "[1]", "value": 0.849},
      {"measurement": "relative cell viability", "setting": "[2]", "value": 0.795}
    ]},
    {"smiles": "CC(C)CCC[C@@H](C)[C@H]1CC[C@H]2[C@@H]3CC=C4C[C@@H](O)CC[C@]4(C)[C@H]3CC[C@]12C", "note": "[Cholesterol]", "values": [
      {"measurement": "relative cell viability", "setting": "[1]", "value": 0.91},
      {"measurement": "relative cell viability", "setting": "[2]", "value": 1.01}
    ]},
    {"smiles": "COCCNC(=O)Nc1ccc2nc(-c3cccs3)c(-c3cccs3)nc2c1", "note": "[Ac-CoA Synthase Inhibitor1]", "values": [
      {"measurement": "relative cell viability", "setting": "[1]", "value": 0.959},
      {"measurement": "relative cell viability", "setting": "[2]", "value": 0.91}
    ]},
    {"smiles": "Cc1ccc(/C=C2\\SC(=S)N(CCCCCC(=O)Nc3ccc(C(=O)O)c(O)c3)C2=O)cc1", "values": [
      {"measurement": "relative cell viability", "setting": "[1]", "value": 1.07},
      {"measurement": "relative cell viability", "setting": "[2]", "value": 0.914}
    ]},
    {"smiles": "O=C(Nc1cccnn1)N1CCC(=Cc2cccc(Oc3ccc(C(F)(F)F)cn3)c2)CC1", "values": [
      {"measurement": "relative cell viability", "setting": "[1]", "value": 1.15},
      {"measurement": "relative cell viability", "setting": "[2]", "value": 0.987}
    ]},
    {"smiles": "Cc1coc2c1C(=O)C(=O)c1c-2ccc2c(C)cccc12", "note": "[Tanshinone I]", "values": [
      {"measurement": "relative cell viability", "setting": "[1]", "value": 0.287},
      {"measurement": "relative cell viability", "setting": "[2]", "value": 0.51}
    ]},
    {"smiles": "O=C(Nc1ccncc1)c1cc([N+](=O)[O-])ccc1Cl", "values": [
      {"measurement": "relative cell viability", "setting": "[1]", "value": 0.81},
      {"measurement": "relative cell viability", "setting": "[2]", "value": 0.831}
    ]},
    {"smiles": "CCCc1c(OCCCOc2ccc(OCC(=O)O)cc2)ccc(C(C)=O)c1O", "values": [
      {"measurement": "relative cell viability", "setting": "[1]", "value": 0.943},
      {"measurement": "relative cell viability", "setting": "[2]", "value": 1.07}
    ]},
    {"smiles": "CC(C)OC(=O)C(C(=O)OC(C)C)=C1SC=CS1", "note": "[Malotilate]", "values": [
      {"measurement": "relative cell viability", "setting": "[1]", "value": 0.686},
      {"measurement": "relative cell viability", "setting": "[2]", "value": 0.828}
    ]},
    {"smiles": "CC(=O)Oc1cc(C(F)(F)F)ccc1C(=O)O", "note": "[Triflusal]", "values": [
      {"measurement": "relative cell viability", "setting": "[1]", "value": 1.1},
      {"measurement": "relative cell viability", "setting": "[2]", "value": 0.982}
    ]}
  ]
}
